Results on seven compounds are retold here after PubChem BioAssay (Tox21).

“And” between values parts separate entries of the source, which are not always exact repeats. Equal entries are not always repeated. Records with an inconclusive call do not appear. The source holds several records for some structures; these can differ, active in one and inactive in another. The source made the active and inactive calls. Unless noted, the call rests on the fitted dose curve; in most records, active means well fitted curve in the direction sought with a large enough effect in the repeat runs; inconclusive means weak or mixed curves; inactive means no such curve, though single readings can be large; an effect the other way counts as inactive or inconclusive.

Assay [1] in a line: qHTS assay for small molecule agonists of the p53 signaling pathway (AID 651631; calls by dose curve; further: nearly all actives have a fitted effect of over 15% in size; further: potency means the concentration at half of the fitted maximal effect). Summed up:
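p53RE-bla HCT-116 cells; compounds 16 h, 37 °C; LiveBLAzer B/G FRET substrate 2 h RT; fluorescence intensity read-out, qHTS format.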
A general note: Quantitative high-throughput screening tests each substance at several concentrations.

A short description of assay [2]: qHTS assay for small molecules that induce genotoxicity in human embryonic kidney cells expressing luciferase-tagged ATAD5 (AID 651632). Further: nearly all actives have a fitted effect of over 15% in size. Summed up:
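HEK293T cells carrying luciferase-tagged ATAD5 were given compound or DMSO vehicle and incubated 16 hr at 37C, 5% CO2. Luciferase activity was read after 30 min at room temperature with Amplite; a rise signals genotoxic stress.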

Assay [3] can be described thus: qHTS assay for small molecule agonists of the p53 signaling pathway - cell viability (AID 651633; calls by dose curve; further: nearly all actives have a fitted effect of over 30% in size; further: potency means the concentration at half of the fitted maximal effect). Summed up:
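p53RE-bla cells, seeded at 4,000 per well and rested 5 h at 37 C/5% CO2, received compounds in DMSO for 16 h at 37 C. CellTiter-Glo was then added, and luminescence was read after 30 min at room temperature to gauge cytotoxicity.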

Assay [4] in a line: qHTS assay for small molecule disruptors of the mitochondrial membrane potential - cell viability (AID 720634; calls by dose curve; further: nearly all actives have a fitted effect of over 20% in size; further: potency means the concentration at half of the fitted maximal effect). Summed up:
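HepG2 cells, 2,000 per well, attached overnight, then treated 1 hr at 37 C, 5% CO2. Viability read as ATP by CellTiter-Glo luminescence after 30 min at room temperature. Read in the same wells as the m-MPI membrane-potential dye assay.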

Assay [5] in a line: qHTS assay to test for compound auto fluorescence at 590 nm (red) in HepG2 cells (AID 720674). Summed up:
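Rose Bengal sodium served as the red fluorophore standard. HepG2 monolayers (overnight attachment, MEM with 10% FBS) were exposed to test compounds for 1 hr at 37 C and read at Ex 540/Em 590 nm.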

Assay [6] can be described thus: qHTS assay to test for compound auto fluorescence at 535 nm (green) in HepG2 cells (AID 720675).
A short description of assay [7]: qHTS assay to test for compound auto fluorescence at 460 nm (blue) in HEK293 cells (AID 720678). The method in brief: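 HEK293 cells (2,000 per well, medium with 10% dialyzed FBS) attached for 4-5 hr at 37C, then received compound and stood overnight at 37C, 5% CO2. Blue fluorescence was read at Ex/Em 405/460 nm and expressed relative to triamterene.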
Assay [8] in a line: qHTS assay to test for compound auto fluorescence at 590 nm (red) in HEK293 cells (AID 720679). The method in brief: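 HEK293 cells (2,000/well, medium with 10% dialyzed FBS) attached for 4-5 hr at 37C, received 23 nL compound and were incubated overnight at 37C, 5% CO2. Red fluorescence was then read at 540/590nm Ex/Em, referenced to Rose Bengal sodium.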
Assay [9] can be described thus: qHTS assay to test for compound auto fluorescence at 535 nm (green) in HEK293 cells (AID 720680).
Assay [10] is described as follows: qHTS assay to test for compound auto fluorescence at 460 nm (blue) in HEK293 cell free culture (AID 720681). The method in brief: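 Test compounds were pinned into cell-free culture medium (DMEM with 10% FBS) and fluorescence was read directly at Ex/Em 405/460 nm. Signals were expressed as fluorescence equivalents of triamterene, with DMSO vehicle as control.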

Assay [11] in a line: qHTS assay to test for compound auto fluorescence at 535 nm (green) in HEK293 cell free culture (AID 720682). The method in brief:
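Cell-free medium (DMEM, 10% FBS) receives compound or DMSO by pintool. Plate read directly at Ex 485/Em 535 nm. Signal converted to fluorescein equivalency.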

Assay [12] in a line: qHTS assay to test for compound auto fluorescence at 590 nm (red) in HEK293 cell free culture (AID 720683). The method in brief:
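Tox21 10K library compounds were pinned into cell-free DMEM with 10% FBS and fluorescence was read at excitation 540 nm. Activity is expressed as Rose Bengal sodium equivalency.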

A short description of assay [13]: qHTS assay to test for compound auto fluorescence at 590 nm (red) in HepG2 cell free culture (AID 720684). The method in brief: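 Red fluorescence (540 nm excitation, 590 nm emission) was measured after compound transfer into cell-free MEM supplemented with 10% FBS. Values are equivalencies against Rose Bengal sodium.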
A short description of assay [14]: qHTS assay to test for compound auto fluorescence at 460 nm (blue) in HepG2 cell free culture (AID 720685). Summed up:
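Compound (23 nL) or DMSO pinned into cell-free MEM with 10% FBS; blue fluorescence read at 405/460 nm excitation/emission, expressed as auto-fluorescence equivalency to triamterene.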

Assay [15] is described as follows: qHTS assay to test for compound auto fluorescence at 535 nm (green) in HepG2 cell free culture (AID 720686).
Assay [16] in a line: qHTS assay to test for compound auto fluorescence at 460 nm (blue) in HepG2 cells (AID 720687). The method in brief:
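Cells (2,000/well in MEM with 10% FBS) attached overnight at 37 C, then were exposed to compound or DMSO for 1 hr at 37 C, 5% CO2. Fluorescence read at Ex/Em 405/460 nm, expressed as triamterene-equivalent signal.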

The target in assay [17] is Glucocorticoid receptor (Homo sapiens) (UniProt P04150). As to the kind of experiment: qHTS assay to identify small molecule antagonists of the glucocorticoid receptor (GR) signaling pathway (AID 720692; active means well fitted inhibition curve with a large enough effect in the signal ratio in the repeat runs, not every such curve was filed as active; the % refers to the signal ratio; further: potency means the concentration at half of the fitted maximal effect). Summed up: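 GR-bla HeLa cells carrying a GRE-driven beta-lactamase reporter received compound after 4 h plating, then dexamethasone (5 nM final). After 18 h at 37C, the FRET substrate was loaded for 2 h at room temperature and fluorescence read.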
Glucocorticoid receptor (Homo sapiens), sequence (P04150 whole entry, looked up): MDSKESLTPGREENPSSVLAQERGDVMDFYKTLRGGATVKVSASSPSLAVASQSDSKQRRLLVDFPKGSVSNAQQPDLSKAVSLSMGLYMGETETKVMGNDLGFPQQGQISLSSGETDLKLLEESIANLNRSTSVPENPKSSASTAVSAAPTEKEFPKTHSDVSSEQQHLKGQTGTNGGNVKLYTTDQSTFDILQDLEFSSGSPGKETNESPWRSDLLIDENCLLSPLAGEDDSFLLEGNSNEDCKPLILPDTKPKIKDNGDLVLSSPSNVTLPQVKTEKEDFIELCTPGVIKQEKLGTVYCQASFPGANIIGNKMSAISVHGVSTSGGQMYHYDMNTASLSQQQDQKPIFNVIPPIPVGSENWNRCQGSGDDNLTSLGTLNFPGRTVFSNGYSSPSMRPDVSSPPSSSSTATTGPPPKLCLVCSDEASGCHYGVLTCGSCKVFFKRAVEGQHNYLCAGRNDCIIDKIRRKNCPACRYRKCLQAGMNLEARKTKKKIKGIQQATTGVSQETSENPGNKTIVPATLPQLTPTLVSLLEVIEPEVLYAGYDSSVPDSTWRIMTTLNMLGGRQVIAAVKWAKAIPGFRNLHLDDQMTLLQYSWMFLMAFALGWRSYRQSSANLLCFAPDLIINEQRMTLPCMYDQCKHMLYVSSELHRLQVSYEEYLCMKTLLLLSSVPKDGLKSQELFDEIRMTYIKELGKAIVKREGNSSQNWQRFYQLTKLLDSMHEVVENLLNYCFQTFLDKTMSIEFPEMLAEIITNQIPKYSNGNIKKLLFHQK

The nature of assay [18]: qHTS assay for small molecules that induce genotoxicity in human embryonic kidney cells expressing luciferase-tagged ATAD5 - cell viability (AID 651634; calls by dose curve; further: nearly all actives have a fitted effect of over 25% in size). The method in brief: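 HEK293T cells carrying luciferase-tagged ATAD5, 2,000 cells/well, exposed to compound for 15.5 hr at 37C. Viability read as live-cell protease activity by CellTiter-Fluor fluorescence after 30 min at 37C.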

Assay [19] addresses Glucocorticoid receptor (Homo sapiens) (UniProt P04150). As to the kind of experiment: qHTS assay to identify small molecule agonists of the glucocorticoid receptor (GR) signaling pathway (AID 720691; active means well fitted activation curve with a large enough effect in the signal ratio in the repeat runs, not every such curve was filed as active; the % refers to the signal ratio). The method in brief:
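GR-bla HeLa cells carrying a GRE-driven beta-lactamase reporter, exposed to compounds for 18 h at 37 C. Reporter activation read as fluorescence after 2 h with LiveBLAzer B/G FRET substrate at room temperature.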

Assay [20] in a line: qHTS assay for small molecule disruptors of the mitochondrial membrane potential (AID 720635). Further: potency means the concentration at half of the fitted maximal effect. The method in brief: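 HepG2 cells (2,000/well) attached overnight at 37C, then took compound for 1 hr at 37C, 5% CO2. Mito-MPS dye was added for 30 min; fluorescence was read at 490/535 nm (monomers) and 540/590 nm (aggregates).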
On the % scale 0 is the no-effect control and ±100 the full control effect.

For the compound `C[C@]12CCC(=O)C=C1CC[C@@H]1[C@@H]2C(=O)C[C@@]2(C)[C@H]1CC[C@]2(O)C(=O)CO`, the Potency entry in [1], in assay [2], in assay [3], in [4], in assay [5] and in [6] was “inactive” throughout. Also, the Potency result in assay [8], in [9], in assay [11], in assay [12], in [13] and in assay [15] was “inactive” throughout. Moreover, the result in [7], in [10], in [14] and in [16] was inactive. For the same compound, in assay [17], the Potency was 9.52 µM (active) and 6.92 µM (active).

Consider `C#C[C@]1(O)CC[C@H]2[C@@H]3CCC4=Cc5oncc5C[C@]4(C)[C@H]3CC[C@@]21C`, for which the Potency result in assay [1], in assay [2], in [3], in assay [18], in assay [5] and in [6] was “inactive” in each case. Also, the Potency entry in [8], in assay [9], in [11], in assay [12], in assay [13] and in [15] was “inactive” throughout. Also, in [19], the Potency result was “inactive”. For the same compound, the call in assay [10], in assay [14] and in assay [16] was inactive. Besides, the Potency in [17] was 5.35 µM (active).

`CC1=CCC(C(C)(C)O)CC1` (stereo unspecified): the Potency entry in assay [1], in assay [2], in [3], in [5], in [6] and in [8] was “inactive” throughout. For the same compound, the Potency result in [9], in assay [11], in assay [12], in assay [13] and in assay [15] was “inactive” throughout. Further, the call in [7], in [10], in assay [14] and in assay [16] was inactive.

With `Cn1cnc([N+](=O)[O-])c1Sc1ncnc2nc[nH]c12`, the Potency in assay [1] is 24.2 µM (active); in assay [3], 0.68 µM (active); in assay [20], 23.7 µM (active). Also, the Potency result in [2], in assay [4], in assay [5], in assay [6], in assay [8] and in [9] was “inactive” in each case. In addition, the Potency result in assay [11], in assay [12], in assay [13], in assay [15] and in assay [19] was “inactive” throughout. Besides, the call in assay [7], in assay [10], in assay [14] and in assay [16] was inactive.

On to `Cc1cccc(N(C)C(=S)Oc2ccc3ccccc3c2)c1`, for which the Potency result in [1], in assay [2], in assay [5], in assay [6], in assay [8] and in [9] was “inactive” each time. Further, the Potency result in assay [11], in assay [12], in [13], in assay [15], in assay [19] and in assay [17] was “inactive” throughout. In addition, the Potency result in [3] was “inactive and 17.2 µM (active)”; in assay [4], 17.2 µM (active); in [20] it was “inactive and 21.7 µM (active)”. Also, the result in assay [7] and in assay [10] was inactive. Also, the fluorescence, % of fluorescent control in [14] is -0.0096% [at 18.6 µM] (inactive).

`NNc1ccc(C(=O)O)cc1`: the Potency entry in assay [1], in [3], in assay [4], in [5], in assay [6] and in assay [8] was “inactive” each time. Further, the Potency result in assay [9], in assay [11], in assay [12], in [13] and in assay [15] was “inactive” in each case. The call in assay [7], in assay [10], in assay [14] and in [16] was inactive.

As to `O=Cc1ccccc1O`, the Potency result in assay [1], in [2], in assay [3], in assay [4], in assay [20] and in assay [5] was “inactive” in each case. In addition, the Potency entry in [6], in assay [8], in [9], in assay [12], in assay [13] and in assay [15] was “inactive” each time. In addition, the Potency result in assay [19] and in assay [17] was “inactive” in each case. Also, the compound was classed as inactive in [10] and in assay [14].
